As usually defined, the inhibition is the drop in the measured response relative to a control, in per cent.

Out of some 300,000 compounds screened, about 3,200 (1.1%) were called active. No stated cut-off is given here; in the data, active means inhibition above about 75%; inconclusive means no clear call, values can overlap the other calls; inactive means below that; tested in HMLE shEcad cells. Many of the other results were omitted from the sample, so actives are more common in it than they were.

Results on 88 molecules are retold here after PubChem BioAssay AID2717 (Broad Institute, 2010).

This test is described as follows: cancer stem cell viability inhibitors, primary screen, luminescence (AID 2717). Particulars: cancer stem cell-like cells viability, at 7.5 µM, active compounds read high.
Take `COc1ccc(/C=C/C(=O)Nc2ccc(C)cc2)cc1S(=O)(=O)N1CCOCC1`: the inhibition is -2.38% (inactive).

Take `C/C(=N\NC(=S)NCc1ccccc1)c1ccc(Cl)cc1`: the inhibition is 41.6% (inactive).

For `CCOc1ncccc1C(=O)Nc1ccc2c(c1)OCCO2`, the inhibition is -12.8% (inactive).

As to `O=C(CCc1nc(-c2ccccc2)no1)Nc1cccc(C(=O)NC2CC2)c1`, the inhibition was 1.1% (inactive).

As to `COc1ccccc1-c1nnc(-c2ccc(F)cc2)o1`, the inhibition was 4.47% (inactive).

With `COc1cc(OC)cc(-c2c(-c3ccc(F)cc3)c3cc(-c4ccc5cc[nH]c5c4)ccc3n2C)c1`, the inhibition is 14.4% (inactive).

Consider `O=[N+]([O-])c1ccc(N=Cc2c(O)ccc3ccccc23)cc1`, for which the inhibition is 12.2% (inactive).

Take `Cc1ccc(C2CC(=O)NC(SCC(=O)OCc3ccccc3)=C2C#N)o1` (stereo not drawn): the inhibition is 61.5% (inactive).

As for `Cc1cc(NC(=O)CN2C(=O)NC(CC(C)C)C2=O)no1` (stereo not drawn), the inhibition was -1.14% (inactive).

For `CCN1CCN(C(c2cccnc2)c2cc(Cl)c3cccnc3c2O)CC1` (stereo not drawn), the inhibition is 77.7% (active).

In the case of `CC/C(=N\NC(=S)NC(C)C)c1ccc(OC(F)F)cc1`, the inhibition is 2.7% (inactive).

On to `Oc1c(Cl)cc(Cl)c(Cl)c1Cc1c(O)c(Cl)cc(Cl)c1Cl`, for which the inhibition is 99.3% (active).

As to `COc1ccc2[nH]c(=S)cc(C)c2c1`, the inhibition was -16.3% (inactive).

With `Cc1ccc(S(=O)(=O)N2CCN(C(=O)CN3C(=O)NC(C)(c4ccc(Cl)cc4)C3=O)CC2)c(C)c1` (stereo not drawn), the inhibition is 3.13% (inactive).

With `O=C(COC(=O)/C=C/c1cccc(Cl)c1)NCc1cccs1`, the inhibition was 2.73% (inactive).

Turning to `COc1ccc(S(=O)(=O)N(C)C[C@H]2Oc3ccc(NS(=O)(=O)c4cccs4)cc3CC(=O)N([C@H](C)CO)C[C@H]2C)cc1`, the inhibition was -7.45% (inactive).

Regarding `Cc1ccc(CC(=O)Nc2ccc(OC(F)F)c(Cl)c2)cc1C`, the inhibition is 33.3% (inactive).

For `CC1=NN(c2ccc(Cl)c(C(=O)O)c2)C(=O)/C1=C/c1ccc(-c2ccccc2[N+](=O)[O-])o1`, the inhibition is 12.7% (inactive).

Take `CCCC(=O)Nc1nc2ccc(NC(=O)c3c(F)c(F)c(OC)c(F)c3F)cc2s1`: the inhibition was 92% (active).

As to `COc1cccc(NC(=O)CN2CCN(c3nc(-c4cccc(OC)c4)cs3)CC2)c1`, the inhibition is 2.49% (inactive).

As to `COC(=O)c1cc2nc(-c3ccccc3)cc(C(F)(F)F)n2n1`, the inhibition is -6.63% (inactive).

Take `COc1ccc(Br)cc1C(=O)Nc1cccc(C)c1C`: the inhibition was -31% (inactive).

As for `COC(=O)N/N=C/c1cn(CCCOc2ccc(C)cc2)c2ccccc12`, the inhibition was 25.8% (inactive).

Consider `Oc1c(CN2CCN(c3ccc(F)cc3)CC2)cc(Cl)c2cccnc12`, for which the inhibition was 138% (active).

For the molecule `Cc1cccc(-n2ncc(Cl)c(Cl)c2=O)c1`, the inhibition was 138% (active).

For the molecule `COc1cccc(CC(=O)OCC(=O)NCc2ccc3c(c2)OCO3)c1`, the inhibition was -4.31% (inactive).

Consider `COc1cccc2sc(Nc3nc(C)c(C(C)=O)s3)nc12`, for which the inhibition is 17.8% (inactive).

In the case of `Cc1cccc(-n2ncc3c(=O)[nH]c(SCC(=O)Nc4cc(C)on4)nc32)c1`, the inhibition was -7.48% (inactive).

In the case of `Cc1ccc(C)c(NC(=O)COC(=O)c2nn(C)c(=O)c3ccccc23)c1`, the inhibition is -4.9% (inactive).

In the case of `CCCN1CCN(C(=O)CCCNC(=O)c2ccc(Cl)cc2)CC1`, the inhibition is -11.6% (inactive).

For `C=CCC[C@@H](Cc1ccc(F)cc1)C(=O)O[C@H](CNC(=O)[C@H](CC=C)CC(=O)N(CCO)Cc1ccccc1)c1ccccc1`, the inhibition is 41.9% (inactive).

On to `O=C(Nc1ccccc1Cl)Nn1cnnc1`, for which the inhibition was -3.82% (inactive).

On to `COc1ccc(C(=O)OCc2cc(=O)n3ccsc3n2)cc1F`, for which the inhibition was -8.98% (inactive).

As to `COc1cccc(NC(=O)COc2cccnc2[N+](=O)[O-])c1`, the inhibition is -14.1% (inactive).

`CC(C)(C)OC(=O)C[C@@H]1C/C=C\C[C@@H](CC(=O)NCCO)C(=O)N[C@H](Cc2c[nH]c3ccccc23)COC1=O`: the inhibition is -11.3% (inactive).

Turning to `CC(C)CN(Cc1c(O)ccc2c(=O)c(-c3ccccc3)coc12)CC(C)C`, the inhibition is -0.974% (inactive).

Regarding `FC(F)(F)c1cccc(NC(=S)Nc2cccc(Cl)c2)c1`, the inhibition is 52.9% (inactive).

As for `CCN(C(=O)COC(=O)c1ccccc1O)c1cccc2ccccc12`, the inhibition was -18.3% (inactive).

With `O=S(=O)(Nc1ccc(OC(F)(F)F)cc1)c1cccc2nonc12`, the inhibition is -7.85% (inactive).

For the molecule `COc1cc(C#Cc2ccc3cc(CCCO)oc(=O)c3c2)cc(OC)c1`, the inhibition was 11.5% (inactive).

Consider `O=C(/C=C/c1ccc(F)cc1)Nc1cccc(S(=O)(=O)Nc2cccc(C(F)(F)F)c2)c1`, for which the inhibition is 2.9% (inactive).

On to `COc1ccc(N=Nc2ccc(O)c(P(=O)(c3ccccc3)c3ccccc3)c2)cc1`, for which the inhibition was 13.4% (inactive).

Consider `COc1cccc(NC(=O)CSc2nnc(C3CCCCC3)n2N)c1`, for which the inhibition is -6.52% (inactive).

`O=C(Nc1cccc(S(=O)(=O)N2CCCC2)c1)c1cncc(Br)c1`: the inhibition is -1.23% (inactive).

Consider `CC(=O)Nc1ccc(NC(=O)COc2ncnc3ccccc23)cc1`, for which the inhibition is -6.11% (inactive).

`Cc1cc(N=Nc2ccc3ccccc3c2)ccc1O`: the inhibition is 112% (active).

For the molecule `O=C(CSc1ncn[nH]1)N/N=C/c1ccc(F)cc1`, the inhibition is 8.65% (inactive).

As to `Cc1c(O)c(C)c2c(c1O)C(=O)C[C@@H](c1ccccc1)O2`, the inhibition was 1.32% (inactive).

With `Cc1ccc(CC(=O)Nc2ccc(S(=O)(=O)N3CCOCC3)cc2)cc1C`, the inhibition was 6.62% (inactive).

`CC(=O)Nc1cccc(Nc2nc(-c3cccs3)nc3ccccc23)c1`: the inhibition was 33.9% (inactive).

Regarding `CC1CC(=NNC(=O)C2COc3ccccc3O2)CC(C)(C)C1` (stereo not drawn), the inhibition was -9.31% (inactive).

As to `COc1cccc(/C=N/Nc2ncc(C(F)(F)F)cc2Cl)c1O`, the inhibition was 102% (active).

With `O=C(c1ccc(S(=O)(=O)NCc2ccco2)cc1)N1CCN(c2ccccc2)CC1`, the inhibition was -16.3% (inactive).

For `COc1ccc(Cc2nnc(N/N=C/c3ccccc3O)[nH]c2=O)cc1OC`, the inhibition is 106% (active).

On to `O=C(c1ccccc1)N1N=C(c2ccccc2O)CC1c1ccc(Br)cc1` (stereo not drawn), for which the inhibition was 8.94% (inactive).

As for `COc1ccc(CCNc2nc(-c3cccc(NC(C)=O)c3)cs2)cc1OC`, the inhibition was -2.96% (inactive).

As for `COc1ccc(C2CC(c3cccs3)=NN2c2ccccc2)cc1` (stereo not drawn), the inhibition was 4.92% (inactive).

For the molecule `COc1ccc(-c2c(C#Cc3ccsc3)c3cc(-c4ccc(CN5CCOCC5)cc4)ccc3n2C)cc1`, the inhibition is 31.2% (inactive).

For `CCC(CO)Oc1cc(NC(=O)c2cccc3ccccc23)c2ncn(C(C)C)c2c1` (stereo not drawn), the inhibition was 4.9% (inactive).

Take `N#Cc1c(-c2ccccc2)nc(SCc2ccc([N+](=O)[O-])cc2)[nH]c1=O`: the inhibition was 3.97% (inactive).

Turning to `Cc1nn(C)c(C)c1NS(=O)(=O)c1ccc(OC(F)(F)F)cc1`, the inhibition was 1.58% (inactive).

As to `Cc1cc(OCCN2CCCC2)ccc1C(C)C`, the inhibition is 1.11% (inactive).

Regarding `CCSc1ncc(Cl)c(C(=O)Nc2cc(C)ccc2C)n1`, the inhibition is -7.15% (inactive).

On to `CCN1/C(=C\c2ccc3ccccc3[n+]2CC)Sc2cc(C)ccc21`, for which the inhibition is 89.1% (active).

For the molecule `C[C@H](CO)N1C[C@H](C)[C@H](CN(C)C(=O)Nc2ccc(C(F)(F)F)cc2)Oc2c(NC(=O)c3ccncc3)cccc2C1=O`, the inhibition was 6.77% (inactive).

Take `COCC(=O)Nc1c(I)c(C(=O)NCC(O)CO)c(I)c(C(=O)N(C)CC(O)CO)c1I` (stereo not drawn): the inhibition is 10.5% (inactive).

Consider `O=c1c(-c2cccc(Cl)c2)c[nH]n1-c1ccccc1`, for which the inhibition was 6.17% (inactive).

In the case of `NC(=O)Nc1ccc(C(=O)OCC(=O)NC2CCCc3ccccc32)cc1` (stereo not drawn), the inhibition was 3.37% (inactive).

For the molecule `COc1cccc2sc(NNC(=O)c3nc4ccccc4s3)nc12`, the inhibition is 103% (active).

As for `CC(=O)CCC(=O)c1ccc2ccccc2c1`, the inhibition was -3.91% (inactive).

Turning to `COc1ccc(Br)cc1C(=O)NC(=S)Nc1cc(-c2nc3ccccc3[nH]2)ccc1C`, the inhibition was 86.6% (active).

On to `CCCc1cc(=O)[nH]c(SCC(=O)Nc2ccc(C(=O)Nc3ccccc3OC)cc2)n1`, for which the inhibition is -1.96% (inactive).

For `COC(=O)Cc1ccc(Oc2ncc(C(F)(F)F)cc2Cl)cc1`, the inhibition was -10.7% (inactive).

Consider `O=C(CS(=O)(=O)c1cn(Cc2cccc(F)c2)c2ccccc12)N1CCCCC1`, for which the inhibition was -3.16% (inactive).

In the case of `O=C(O)c1ccc(NC(=O)c2ccc(COc3ccc(Cl)cc3)o2)cc1`, the inhibition is -2.6% (inactive).

For the molecule `COCCN(CCOC)S(=O)(=O)NC[C@H]1O[C@@H](n2cnc3c(N)ncnc32)[C@H](O)[C@@H]1O`, the inhibition was 2.3% (inactive).

Take `O=C(COC(=O)c1ccc(F)c(S(=O)(=O)N2CCOCC2)c1)NCc1ccc2c(c1)OCO2`: the inhibition was 8.38% (inactive).

`CC(C)(C)OC(=O)CNC(=O)c1[nH]cnc1C(=O)N[C@@H](CCCCN)C(=O)OC(C)(C)C`: the inhibition is -4.68% (inactive).

With `COc1ccc(-c2n[nH]c(C)c2-c2ccccc2OC)c(O)c1`, the inhibition is 2.11% (inactive).

Turning to `O=C(CC1NCCNC1=O)Nc1ccc(Oc2ccccc2)cc1` (stereo not drawn), the inhibition was 52.9% (inactive).

Regarding `CCOC(=O)c1c(-c2ccccc2)oc2cc(Br)c(O)cc12`, the inhibition was 47.8% (inactive).

As to `COc1cc(/C=C(\C#N)c2nc3ccccc3[nH]2)ccc1O`, the inhibition is 33.3% (inactive).

With `COc1ccc(-c2c(-c3cc(OC)cc(OC)c3)n(C)c3ccc(-c4ccn[nH]4)cc23)cc1`, the inhibition is 109% (active).

For the molecule `O=C1N[C@H](Cc2c[nH]c3ccccc23)COC(=O)[C@H](Cc2ccc(F)cc2)C/C=C\C[C@H]1CC(=O)N(CCO)Cc1ccccc1`, the inhibition is 36.2% (inactive).

In the case of `CCCCCCC(=O)Nc1nc(C)c(-c2csc(Nc3cc(Cl)ccc3OC)n2)s1`, the inhibition is 5.64% (inactive).

As to `CCOC(=O)c1c(-c2ccccc2)oc2ccc(OCC(N)=O)cc12`, the inhibition is -4.93% (inactive).

Turning to `Cc1cccc(N(C)C(=O)c2cc3c(=O)[nH]c4ccc(C)cc4c3s2)c1`, the inhibition was 80.5% (active).

Take `O=C(CSc1ccc(-c2ccc(Br)cc2)nn1)NCC1CCCO1` (stereo not drawn): the inhibition is 1.96% (inactive).
